Screening results as filed in PubChem BioAssay.
APE1 inh-1 = inhibitors of human APE1 endonuclease; P27695; recombinant APE1, TAMRA/BHQ-2 abasic DNA cleavage fluorescence; Potency, µM (top dose mostly 65.8 µM), for inactives: top-dose activity change, negative = inhibition, most hits filed as inhibitors; actives 0.35% (n = 350,000);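 note: plate controls were vehicle for no effect and reference inhibitor for full effect; nearly all actives have a fitted effect of over 55% in size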
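APE1 at 0.75 nM preincubated 15 min at room temperature with compound. Reaction then started with 50 nM double-stranded THF-abasic substrate labelled with TAMRA/BHQ-2, and 525/598 nm fluorescence read kinetically. Activity taken as third-minus-first read difference, normalized to DMSO and NSC13755 controls.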
FEN1 inhibitor = human FEN1 inhibition; P39748; actives 0.35% (n = 390,000); Potency, µM (top dose mostly 114 µM), for inactives: at the top dose activity change, negative = inhibition, most hits filed as inhibitors; Recombinant FEN1 flap cleavage, fluorescence, 15 min; note: nearly all actives have a fitted effect of over 65% in size
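Steps: FEN1 (10 nM) dispensed; compound added by pin tool; 15 min at room temperature; substrate added to 50 nM final; reads at 0 min and 15 min; data normalized and fitted (four-parameter Hill).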
Tb PGK inh = blocks T. brucei phosphoglycerate kinase. PGK/GAPDH coupled, Kinase-Glo luminescence, 60 min. Potency, µM (titrated, usually from 57.5 µM), for the others: top-dose activity change, negative = inhibition, most hits filed as inhibitors. actives 0.043% (n = 380,000). AID 602233; note: nearly all actives have a fitted effect of over 60% in size
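Luminescent ATP detection (Kinase-Glo Plus) follows a 60-minute room-temperature incubation, with wells lacking PGK as controls. Buffer: 100 mM TEA (pH 7.6), 5 mM MgCl2, 0.01% Tween-20. Coupling enzyme GAPDH (100 nM final) supplies unstable 1,3-BPG in-well.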
BLM inh = blocks DNA unwinding by human BLM helicase; P54132; recombinant BLM DNA unwinding, fluorescence dequenching; Potency, µM (series often up to 56.1 µM), for the others: top-dose activity change, negative = inhibition, most hits filed as inhibitors; actives 0.2% (n = 350,000); AID 2528;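 note: plate controls were vehicle for no effect and no enzyme for full effect; nearly all actives have a fitted effect of over 35% in size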
Target sequence (P54132 whole entry, looked up): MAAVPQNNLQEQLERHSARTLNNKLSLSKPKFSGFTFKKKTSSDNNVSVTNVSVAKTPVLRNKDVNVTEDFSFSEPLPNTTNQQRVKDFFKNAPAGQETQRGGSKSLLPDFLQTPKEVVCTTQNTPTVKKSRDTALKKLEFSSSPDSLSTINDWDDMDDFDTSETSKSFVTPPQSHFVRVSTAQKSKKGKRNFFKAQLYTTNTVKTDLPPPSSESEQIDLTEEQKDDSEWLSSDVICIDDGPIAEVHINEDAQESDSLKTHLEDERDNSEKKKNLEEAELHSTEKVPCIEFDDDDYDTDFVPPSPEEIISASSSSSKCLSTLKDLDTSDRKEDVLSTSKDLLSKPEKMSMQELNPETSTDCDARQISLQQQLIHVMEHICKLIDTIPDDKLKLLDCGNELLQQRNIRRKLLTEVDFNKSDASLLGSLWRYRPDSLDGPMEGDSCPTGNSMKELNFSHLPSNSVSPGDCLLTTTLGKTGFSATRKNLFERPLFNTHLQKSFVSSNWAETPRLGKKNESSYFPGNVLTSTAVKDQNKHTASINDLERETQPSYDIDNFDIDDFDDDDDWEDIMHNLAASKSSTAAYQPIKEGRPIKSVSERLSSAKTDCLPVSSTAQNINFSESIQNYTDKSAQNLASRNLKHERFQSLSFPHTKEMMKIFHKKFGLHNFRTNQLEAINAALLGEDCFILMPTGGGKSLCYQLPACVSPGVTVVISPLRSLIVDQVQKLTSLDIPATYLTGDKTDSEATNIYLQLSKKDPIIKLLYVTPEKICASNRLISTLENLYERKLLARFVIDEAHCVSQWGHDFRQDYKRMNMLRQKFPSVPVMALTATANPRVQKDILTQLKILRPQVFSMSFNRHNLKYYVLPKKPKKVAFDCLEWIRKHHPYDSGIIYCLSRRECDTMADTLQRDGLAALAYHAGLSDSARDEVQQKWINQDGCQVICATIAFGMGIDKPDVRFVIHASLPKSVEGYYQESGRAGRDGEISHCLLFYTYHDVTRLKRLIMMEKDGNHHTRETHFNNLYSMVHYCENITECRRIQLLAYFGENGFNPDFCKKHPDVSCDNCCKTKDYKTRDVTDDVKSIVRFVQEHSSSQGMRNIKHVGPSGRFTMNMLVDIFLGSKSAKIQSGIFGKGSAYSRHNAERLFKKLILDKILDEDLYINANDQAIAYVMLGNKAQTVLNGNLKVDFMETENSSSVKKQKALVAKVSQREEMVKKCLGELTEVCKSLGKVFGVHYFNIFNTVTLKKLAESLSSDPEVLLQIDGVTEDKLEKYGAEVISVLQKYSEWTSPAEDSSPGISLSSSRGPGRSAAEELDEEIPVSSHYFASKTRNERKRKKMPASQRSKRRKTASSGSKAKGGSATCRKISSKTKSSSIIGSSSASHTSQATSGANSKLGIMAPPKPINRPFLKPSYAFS
RECQ1 inh-1 = blocks DNA unwinding by human RECQ1 | P46063 | RECQ1 DNA unwinding, red fluorescence kinetic read | Potency, µM (top dose mostly 57.3 µM), inactives show top-dose activity, negative = inhibition, hits mostly inhibitors | actives 0.54% (n = 240,000);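 note: plate controls were vehicle for no effect and no enzyme for full effect; nearly all actives have a fitted effect of over 30% in size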
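50 nM RECQ1T1 preincubated 15 min with compound in Tris pH 8.0 buffer with MgCl2, DTT, Tween-20 and 2.5 ug/ml poly(dI-dC); started with 200 nM TAMRA/BHQ-2 forked duplex and 2 mM ATP. Unwinding read as fluorescence (525/598 nm), two reads 2 h apart.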
DNA dye displace = counter-screen for APE1 inhibitors: DNA dye displacement; shares compounds with APE1 inh-1; DNA fluorescent dye displacement counterscreen, fluorescence; Potency, µM (doses to about 28.5 µM), inactives show at the top dose activity change, negative = inhibition, hits mostly inhibitors; actives 7% (n = 480);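 note: loss of thiazole orange fluorescence as the dye is displaced from duplex DNA; 0% = ThO with dsDNA and no compound and -100% = ThO without dsDNA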
Endo IV inh = blocks E. coli endonuclease IV DNA cleavage | shares compounds with APE1 inh-1 | E. coli Endo IV, fluorogenic AP-site DNA cleavage | Potency, µM (series often up to 27.1 µM), for the others: at the top dose activity change, negative = inhibition, most hits filed as inhibitors | actives 4% (n = 560) | AID 2565;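 note: plate controls were uninhibited enzyme wells for no effect and no enzyme buffer wells for full effect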
APE1 inh-2 = confirmation of inhibitors of human APE1 endonuclease; shares compounds with APE1 inh-1; actives 44% (n = 750); Potency, µM (titrated, usually from 57.1 µM), inactives show top-dose activity change, negative = inhibition, usual class: inhibitors; purified APE1, fluorogenic abasic-site DNA cleavage; AID 2572; note: nearly all actives have a fitted effect of over 30% in size
APE1 FP inh = compounds that displace a DNA probe from human APE1 | shares compounds with APE1 inh-1 | APE1 binding to TAMRA-labelled double-stranded DNA, fluorescence polarization displacement | Potency, µM (top dose mostly 28.5 µM), for the others: at the top dose activity, negative = inhibition, hits mostly inhibitors | actives 7% (n = 480)
RECQ1 conf = confirmation of human RECQ1 helicase inhibitors. actives 28% (n = 610). shares compounds with RECQ1 inh-1. RECQ1 helicase DNA unwinding, fluorescence. Potency, µM (top dose mostly 229 µM), inactives show at the highest dose activity change, negative = inhibition, usual class: inhibitors. AID 2708; note: nearly all actives have a fitted effect of over 45% in size
ADP FP counter = counter-screen for RECQ1 inhibitors: ADP displacement. shares compounds with RECQ1 inh-1. ADP fluorescence polarization displacement counterscreen. Potency, µM (series often up to 228 µM), for inactives: top-dose activity change, negative = inhibition, actives largely listed as inhibitors. actives 27% (n = 530). AID 2711; note: nearly all actives have a fitted effect of over 45% in size
RECQ1 inh-2 = RECQ1 helicase inhibition confirmed, round 2 | shares compounds with RECQ1 inh-1 | Potency, µM (highest dose often 119 µM), for inactives: at the highest dose activity, negative = inhibition, hits mostly inhibitors | recombinant RECQ1 DNA unwinding, red fluorescence | actives 15% (n = 1,100); note: nearly all actives have a fitted effect of over 50% in size
Starred values were filed as active, the others as inactive; i = inactive; ? = inconclusive; . = no result shown; [ ] = another dose, or the depositor's remark. Sampled rows, rich in hits. Any-hit rate of the full collection: about 0.74%. Calls come from the whole dose curve; as a rule, active = well fitted curve in the direction sought with a large enough effect; inconclusive = small, poorly fitted or top-dose-only effect, or another doubt; inactive = no such curve, though single readings can be large; an effect the other way counts as inactive or inconclusive. Unless noted, % is set by controls: 0 for no effect and ±100 for the full control effect; potency is the fitted concentration of half-maximal effect.

SMILES	APE1 inh-1	FEN1 inhibitor	Tb PGK inh	BLM inh	RECQ1 inh-1	Endo IV inh	APE1 inh-2	RECQ1 conf	ADP FP counter	RECQ1 inh-2	others
CCCn1c(N)c(C(=O)CSc2nnc(-c3c[nH]c4ccccc34)n2C2CC2)c(=O)[nH]c1=O	4.5%	6.7%	1.0%	.	.	.	.	.	.	.
O=C1CC(NC(=O)C(F)(F)F)=NN1c1ccccc1	-2.2%	-19.8%	8.7%	0.2%	-1.1%	.	.	.	.	.
Cc1cc(C)c(NC(=O)COC(=O)CCc2ccc(S(=O)(=O)N3CCCCC3)cc2)c(C)c1	-9.2%	50.6%	i	4.0%	0.8%	.	.	.	.	.
COc1ccc(N2Cc3cccc(C(=O)NC(C)CCc4ccco4)c3C2=O)cc1 (stereo not given)	11.2µM*	?	-20.5%	?	7.94µM*	2.8%	11.2µM*	35.5µM*	-11.1%[91.9 µM]	10µM*	DNA dye displace=-13.9%;APE1 FP inh=-15.9%
CCN(CC)CCCC(C)Nc1c2ccc(Cl)cc2nc2ccc(OC)cc12 (stereo not given)	28.2µM*	10.6µM*	.	-6.0%	?	7.94µM*	15.8µM*	31.6µM*	6.31µM*	.
COc1ccccc1/C=C1\SC(=S)N(C(C(=O)O)c2ccccc2)C1=O (stereo not given)	-3.9%	-7.8%	-1.2%	3.1%	-6.1%	.	.	.	.	.
CCOC(=O)c1cc(-c2ccc(OC)cc2)nn1-c1ccccc1C(=O)O	2.51µM*	16.8%	?	-17.7%	7.94µM*	.	39.8µM*	?	48.9%[91.9 µM]	?
Cc1cc(C(=O)N(NC(=O)C(C)C)c2ccccc2)cs1	-0.9%	16.9%	-4.2%	-4.1%	-1.5%	.	.	.	.	.
COc1c(O)cc2c(=O)oc3c(OC)c(O)cc4c(=O)oc1c2c34	1.26µM*	.	.	14.1µM*	3.16µM*	107.6%	0.447µM*	.	.	0.794µM*	DNA dye displace=6.31µM*;APE1 FP inh=17.1%
Nc1cc2nc[nH]c2cc1N	-6.6%	-12.7%	-6.7%	?	1.78µM*	.	?	8.1%[114 µM]	?	.
CCC1(CC)NC(=O)N(CC(=O)Nc2sc3c(c2C(N)=O)CCC3)C1=O	17.8µM*	-28.1%	-10.2%	-19.3%	22.4µM*	?	?	44.7µM*	?	?	DNA dye displace=-12.0%;APE1 FP inh=?
CCOC(=O)CNC(=O)CSc1nnc(-c2ccco2)n1Cc1ccco1	31.6µM*	3.6%	-0.5%	2.6%	-13.8%	1.6%	-9.7%[24.4 µM]	.	.	.	DNA dye displace=?;APE1 FP inh=-93.0%
O=C(O)CC1Sc2ccccc2NC1=O (stereo not given)	11.7%	2.5%	-2.6%	2.9%	i	.	.	.	.	.
O=C1C=CC2=C3c4cc(O)c(O)cc4CC3(O)COC2=C1O (stereo not given)	0.112µM*	3.55µM*	2.82µM*	15.8µM*	1.26µM*	70.4%[57.1 µM]	1.41µM*	11.2µM*	3.16µM*	.	DNA dye displace=?;APE1 FP inh=17.8µM*
Cn1c(=O)oc2cc(S(=O)(=O)NC3CCCc4ccccc43)ccc21 (stereo not given)	-3.2%	-4.2%	-5.4%	1.3%	-16.1%	.	.	.	.	.
Cc1ccc(C)n1Cc1ccc(C(=O)O)cc1	3.55µM*	3.98µM*	3.16µM*	84.6%	7.08µM*	.	14.1µM*	20µM*	.	.
CCS(=O)(=O)C1=NN2C(=N)/C(=C\c3ccc(OC(=O)c4ccco4)c(Br)c3)C(=O)N=C2S1	-21.7%	.	.	-16.9%	.	.	.	.	.	.
Cc1ccc(N=C2NC(=O)/C(=C/C=C/c3ccco3)S2)cc1	17.8µM*	50.1µM*	-14.1%	15.8µM*	17.8µM*	?	?	?	.	?	DNA dye displace=12.6µM*;APE1 FP inh=-0.8%
O=C(Nc1ccccc1N1CCCCC1)c1ccc(Cl)c([N+](=O)[O-])c1	0.2%	-5.0%	-1.1%	-0.4%	-5.8%	.	.	.	.	.
O[C@@](CCN1CCCCC1)(c1ccccc1)C1CCCCC1	-72.2%[21 µM]	.	.	-1.7%[21.4 µM]	3.5%[25.9 µM]	17.3%	2.2%[24.4 µM]	.	.	.	DNA dye displace=-3.2%;APE1 FP inh=?
Cc1ccc(C(=O)Nc2ccc(S(=O)(=O)O)c3cc(S(=O)(=O)O)cc(S(=O)(=O)O)c23)cc1NC(=O)c1cccc(NC(=O)Nc2cccc(C(=O)Nc3cc(C(=O)Nc4ccc(S(=O)(=O)O)c5cc(S(=O)(=O)O)cc(S(=O)(=O)O)c45)ccc3C)c2)c1	22.4µM*	1.26µM*	.	-9.6%	20µM*	14.1µM*	8.91µM*	2.51µM*	199.9%	.
NC(=O)c1ccc2c(=O)n3c(-c4cc(Cl)c(N)c(Cl)c4)csc3nc2c1	-4.4%	?	-13.5%	-6.9%	?	.	-26.1%	.	.	.
C[C@H]1CN=C(N(C)C)N1CCCC1CCCC1	6.9%	-0.8%	-0.1%	.	.	.	.	.	.	.
COc1cc2ccc(=O)oc2cc1O	58.1%	21.9%	-4.0%	-1.1%	?	.	.	.	.	.
O=C(O)c1cc(O)c2c(c1)[C@H]([C@H]1c3cc(C(=O)O)cc(O)c3C(=O)c3c(O[C@@H]4OC(CO)C(O)C(O)C4O)cccc31)c1cccc(O[C@@H]3OC(CO)C(O)C(O)C3O)c1C2=O (stereo not given in full)	.	.	.	3.16µM*	2µM*	-29.6%[57.1 µM]	0.708µM*	2.82µM*	7.08µM*	.
CCOC(=O)c1sc2nc3c(SCCC(=O)O)cc(C(=O)c4cc(OC)ccc4O)cn3c(=O)c2c1C	1.58µM*	?	-14.6%	?	?	10.8%	2.24µM*	.	.	.	DNA dye displace=?;APE1 FP inh=?
CCOC(=O)c1c(NC(C)=O)c2c3c(sc2n1Cc1cccc(Cl)c1)CCCC3	.	-1.3%	.	-4.5%	.	.	.	.	.	.
